The text below walks through data of PubChem BioAssay AID743135 (Broad Institute, 2013).

Results filed as inconclusive are left out. Activity calls are given as the source filed them.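 The calls were made as follows: active = fitted drop in cell viability signal with half-maximal potency at most twice the top valid dose; inconclusive = flat fit with a 30 to 70% drop, or poor fit; inactive = opposite direction, flat within 30%, or potency beyond limit.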

The test can be described thus: HEK293T viability reduction – cell-based, ATP luminescence, dry powder, Set3, 50 µM top, cytotoxicity control, dose response (AID 743135). The settings on record: CellTiter-Glo ATP luminescence, 72 h; series mostly up to 50 µM.
For `Cc1c(C(=O)O)sc2nc(/C=C/c3ccccn3)[nH]c(=O)c12`, the outcome was inactive.
As for `Cc1c(C(=O)O)sc2nc(/C=C/c3cccnc3N)[nH]c(=O)c12`, the activity change, negative = cytotoxicity is -17.4% [at 12 µM] (inactive).
For `Cc1c(C(=O)O)sc2nc(/C=C/c3cccc(C(N)=O)c3)[nH]c(=O)c12`, the outcome was inactive.
The same measure, in the same setting: the same measure for `Cc1c(C(=O)O)sc2nc(/C=C/c3cccc(C(F)(F)F)c3)[nH]c(=O)c12`: “inactive”; for `Cc1c(C(=O)O)sc2nc(/C=C/c3cccc(O)c3)[nH]c(=O)c12`: “inactive”; for `Cc1c(C(=O)O)sc2nc(/C=C/c3ccnc4ccccc34)[nH]c(=O)c12`: “inactive”.
Still for that read-out and setting: to `Cc1c(C(=O)O)sc2nc(/C=C/c3cccc(F)c3)[nH]c(=O)c12` belongs “inactive”; to `Cc1c(C(=O)O)sc2nc(/C=C/c3cccc(N4CCNCC4)c3)[nH]c(=O)c12`, “inactive”; to `Cc1c(C(=O)O)sc2nc(/C=C/c3cccc(OC(F)(F)F)c3)[nH]c(=O)c12`, “inactive”.
Still for that read-out and setting: to `Cc1c(C(=O)O)sc2nc(/C=C/c3ccc4ccccc4c3)[nH]c(=O)c12` belongs “inactive”; to `Cc1c(C(=O)O)sc2nc(/C=C/c3cnc4ccccc4c3)[nH]c(=O)c12`, “inactive”.
For `Cc1c(C(=O)O)sc2nc(/C=C/C3CC3)[nH]c(=O)c12`, the outcome was inactive.
Same read-out and setting: the same measure for `COc1cccc(/C=C/c2nc3sc(C(=O)O)c(C)c3c(=O)[nH]2)c1`: “inactive”; for `Cc1c(C(=O)O)sc2nc(/C=C/c3ccc4cc[nH]c4c3)[nH]c(=O)c12`: “inactive”; for `Cc1c(C(=O)O)sc2nc(/C=C/c3cccc(N)c3)[nH]c(=O)c12`: “inactive”.
For the compound `Cc1c(C(=O)O)sc2nc(/C=C/c3ccc4[nH]ccc4n3)[nH]c(=O)c12`, the activity change, negative = cytotoxicity is -5.92% [at 12 µM] (inactive).
For `Cc1c(C(=O)O)sc2nc(/C=C/C=C/c3ccccc3)[nH]c(=O)c12`, the compound was called inactive.
The same measure, in the same setting: the same measure for `Cc1c(C(=O)O)sc2nc(/C=C/c3cccc(N4CCOCC4)n3)[nH]c(=O)c12`: “inactive”; for `Cc1c(C(=O)O)sc2nc(/C=C/c3cc4ccccc4cn3)[nH]c(=O)c12`: “inactive”; for `Cc1c(C(=O)O)sc2nc(/C=C/c3cccnc3)[nH]c(=O)c12`: “inactive”.
On to `Cc1c(C(=O)O)sc2nc(/C=C/c3ccc4[nH]ccc4c3)[nH]c(=O)c12`, for which the result was inactive.
Same read-out and setting: to `Cc1c(C(=O)O)sc2nc(/C=C/c3ccccc3)[nH]c(=O)c12` belongs “inactive”.
For `Cc1c(C(=O)O)sc2nc(/C=C/c3ccc(O)cn3)[nH]c(=O)c12`, the activity change, negative = cytotoxicity is 6.21% [at 1.2 µM] (inactive).
Turning to `Cc1c(C(=O)O)sc2nc(/C=C/c3ccccc3O)[nH]c(=O)c12`, the compound was classed as inactive.
Still for that read-out and setting: to `Cc1c(C(=O)O)sc2nc(/C=C/c3cccc([N+](=O)[O-])c3)[nH]c(=O)c12` belongs “inactive”; to `Cc1c(C(=O)O)sc2nc(/C=C/c3ccc(N)nc3)[nH]c(=O)c12`, “inactive”.
Same read-out and setting: the same measure for `Cc1c(C(=O)O)sc2nc(CCc3cccc(O)c3)[nH]c(=O)c12`: “inactive”; for `Cc1c(C(=O)O)sc2nc(/C=C/c3cccc(C(=O)O)c3)[nH]c(=O)c12`: “inactive”; for `Cc1c(C(=O)O)sc2nc(/C=C/c3cccc(=O)[nH]3)[nH]c(=O)c12`: “inactive”.
